Results as given in article PMC8384837, “Expanding the binding specificity for RNA recognition by a PUF domain”.

Legend:
Test in all cases: yeast three-hybrid, YBZ-1, SC-Leu-His + 0.5 mM 3-AT, 4 days
Conditions in all cases: tags: N-Gal4 AD-HA kept; label: inside an RPR1-promoter hybrid RNA with tandem MS2 sites; ssRNA
[1] = molecular target: PUM1 PUF domain R5-RHC (Homo sapiens, UniProt Q14671 828-1176, C1007R;R1008H;Q1011C)
Summary of the method: (§1)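 Each repeat of the Pumilio-1 PUF domain was randomized at its three base-contacting residues, and these libraries were co-expressed from a centromeric plasmid with matching RNA elements in strain YBZ-1. After four days on SC-Leu (input) or SC-Leu-His + 0.5 mM 3-AT (selection), the repeat regions were PCR-amplified and Illumina-sequenced. The interaction score compares variant frequency between input and selection as a log change, computed in log2 with a pseudocount of 1 for absent variants.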

[2] = molecular target: PUM1 PUF domain R5-GMI (Homo sapiens, UniProt Q14671 828-1176, C1007G;R1008M;Q1011I)
Summary of the method: as §1

[3] = molecular target: PUM1 PUF domain R5-LNL (Homo sapiens, UniProt Q14671 828-1176, C1007L;R1008N;Q1011L)
Summary of the method: as §1

[4] = molecular target: PUM1 PUF domain R5-RSD (Homo sapiens, UniProt Q14671 828-1176, C1007R;R1008S;Q1011D)
Summary of the method: as §1

[5] = molecular target: PUM1 PUF domain R8-FYR (Homo sapiens, UniProt Q14671 828-1176, N1122F;Q1126R)
Summary of the method: as §1

[6] = molecular target: PUM1 PUF domain R8-MHR (Homo sapiens, UniProt Q14671 828-1176, N1122M;Y1123H;Q1126R)
Summary of the method: as §1

[7] = molecular target: PUM1 PUF domain R4-WAC (Homo sapiens, UniProt Q14671 828-1176, N971W;H972A;Q975C)
Summary of the method: as §1

[8] = molecular target: PUM1 PUF domain R3-GPC (Homo sapiens, UniProt Q14671 828-1176, C935G;R936P;Q939C)
Summary of the method: as §1

[9] = molecular target: PUM1 PUF domain R4-GPM (Homo sapiens, UniProt Q14671 828-1176, N971G;H972P;Q975M)
Summary of the method: as §1

[10] = molecular target: PUM1 PUF domain R5-IYH (Homo sapiens, UniProt Q14671 828-1176, C1007I;R1008Y;Q1011H)
Summary of the method: as §1

[11] = molecular target: PUM1 PUF domain R8-KFD (Homo sapiens, UniProt Q14671 828-1176, N1122K;Y1123F;Q1126D)
Summary of the method: as §1

[12] = molecular target: PUM1 PUF domain R8-KHT (Homo sapiens, UniProt Q14671 828-1176, N1122K;Y1123H;Q1126T)
Summary of the method: as §1

[13] = molecular target: PUM1 PUF domain R1-RHR (Homo sapiens, UniProt Q14671 828-1176, S863R;R864H;Q867R)
Summary of the method: as §1

[14] = molecular target: PUM1 PUF domain R3-WYG (Homo sapiens, UniProt Q14671 828-1176, C935W;R936Y;Q939G)
Summary of the method: as §1

[15] = molecular target: PUM1 PUF domain R3-IWT (Homo sapiens, UniProt Q14671 828-1176, C935I;R936W;Q939T)
Summary of the method: as §1

[16] = molecular target: PUM1 PUF domain R3-ARD (Homo sapiens, UniProt Q14671 828-1176, C935A;Q939D)
Summary of the method: as §1

[17] = molecular target: PUM1 PUF domain R5-SGT (Homo sapiens, UniProt Q14671 828-1176, C1007S;R1008G;Q1011T)
Summary of the method: as §1

PUM1 PUF domain R5-RHC, sequence (Q14671 828-1176 C1007R/R1008H/Q1011C): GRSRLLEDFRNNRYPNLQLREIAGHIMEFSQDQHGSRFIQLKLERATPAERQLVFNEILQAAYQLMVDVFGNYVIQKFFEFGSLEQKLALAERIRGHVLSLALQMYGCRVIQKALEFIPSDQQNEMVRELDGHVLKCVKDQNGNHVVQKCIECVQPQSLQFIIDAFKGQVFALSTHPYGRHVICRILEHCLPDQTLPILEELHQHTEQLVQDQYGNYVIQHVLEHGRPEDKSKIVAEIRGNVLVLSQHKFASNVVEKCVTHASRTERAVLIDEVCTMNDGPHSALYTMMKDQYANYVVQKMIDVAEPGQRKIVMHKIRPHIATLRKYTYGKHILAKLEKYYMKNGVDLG
PUM1 PUF domain R3-GPC, sequence (Q14671 828-1176 C935G/R936P/Q939C): as the sequence (Q14671 828-1176 C1007R/R1008H/Q1011C) above, with C108G, R109P, Q112C, R180C, H181R, C184Q counted along it
PUM1 PUF domain R8-FYR, sequence (Q14671 828-1176 N1122F/Q1126R): as the sequence (Q14671 828-1176 C1007R/R1008H/Q1011C) above, with R180C, H181R, C184Q, N295F, Q299R counted along it
PUM1 PUF domain R5-RSD, sequence (Q14671 828-1176 C1007R/R1008S/Q1011D): as the sequence (Q14671 828-1176 C1007R/R1008H/Q1011C) above, with H181S, C184D counted along it
PUM1 PUF domain R4-WAC, sequence (Q14671 828-1176 N971W/H972A/Q975C): as the sequence (Q14671 828-1176 C1007R/R1008H/Q1011C) above, with N144W, H145A, Q148C, R180C, H181R, C184Q counted along it
PUM1 PUF domain R3-WYG, sequence (Q14671 828-1176 C935W/R936Y/Q939G): as the sequence (Q14671 828-1176 C1007R/R1008H/Q1011C) above, with C108W, R109Y, Q112G, R180C, H181R, C184Q counted along it
PUM1 PUF domain R1-RHR, sequence (Q14671 828-1176 S863R/R864H/Q867R): as the sequence (Q14671 828-1176 C1007R/R1008H/Q1011C) above, with S36R, R37H, Q40R, R180C, H181R, C184Q counted along it
PUM1 PUF domain R5-GMI, sequence (Q14671 828-1176 C1007G/R1008M/Q1011I): as the sequence (Q14671 828-1176 C1007R/R1008H/Q1011C) above, with R180G, H181M, C184I counted along it
PUM1 PUF domain R5-IYH, sequence (Q14671 828-1176 C1007I/R1008Y/Q1011H): as the sequence (Q14671 828-1176 C1007R/R1008H/Q1011C) above, with R180I, H181Y, C184H counted along it
PUM1 PUF domain R8-MHR, sequence (Q14671 828-1176 N1122M/Y1123H/Q1126R): as the sequence (Q14671 828-1176 C1007R/R1008H/Q1011C) above, with R180C, H181R, C184Q, N295M, Y296H, Q299R counted along it
PUM1 PUF domain R5-SGT, sequence (Q14671 828-1176 C1007S/R1008G/Q1011T): as the sequence (Q14671 828-1176 C1007R/R1008H/Q1011C) above, with R180S, H181G, C184T counted along it
PUM1 PUF domain R8-KHT, sequence (Q14671 828-1176 N1122K/Y1123H/Q1126T): as the sequence (Q14671 828-1176 C1007R/R1008H/Q1011C) above, with R180C, H181R, C184Q, N295K, Y296H, Q299T counted along it
PUM1 PUF domain R4-GPM, sequence (Q14671 828-1176 N971G/H972P/Q975M): as the sequence (Q14671 828-1176 C1007R/R1008H/Q1011C) above, with N144G, H145P, Q148M, R180C, H181R, C184Q counted along it
PUM1 PUF domain R5-LNL, sequence (Q14671 828-1176 C1007L/R1008N/Q1011L): as the sequence (Q14671 828-1176 C1007R/R1008H/Q1011C) above, with R180L, H181N, C184L counted along it
PUM1 PUF domain R3-ARD, sequence (Q14671 828-1176 C935A/Q939D): as the sequence (Q14671 828-1176 C1007R/R1008H/Q1011C) above, with C108A, Q112D, R180C, H181R, C184Q counted along it
PUM1 PUF domain R8-KFD, sequence (Q14671 828-1176 N1122K/Y1123F/Q1126D): as the sequence (Q14671 828-1176 C1007R/R1008H/Q1011C) above, with R180C, H181R, C184Q, N295K, Y296F, Q299D counted along it
PUM1 PUF domain R3-IWT, sequence (Q14671 828-1176 C935I/R936W/Q939T): as the sequence (Q14671 828-1176 C1007R/R1008H/Q1011C) above, with C108I, R109W, Q112T, R180C, H181R, C184Q counted along it

Q: What does the source list for “GGCUAGAACUAGUGGAUCCCCCGGCGCCCGGCGGCUCGAGCCCGGGUAAGUGUUAAUAGUCUGCAUGCCGCCGGGCGCCAUGCCUGCAGGUCGACUCUAGAAAACAUG”?
A: binding signal [1]: 5.98 log2 enrichment (interaction score); binding signal [2]: 2.18 log2 enrichment (interaction score); binding signal [3]: 3.35 log2 enrichment (interaction score); binding signal [4]: 2.65 log2 enrichment (interaction score)

Q: With “GGCUAGAACUAGUGGAUCCCCCGGCGCCCGGCGGCUCGAGCCCGGGUAAGUGUAAAUAGUCUGCAUGCCGCCGGGCGCCAUGCCUGCAGGUCGACUCUAGAAAACAUG” as the sequence, how does the binding signal [1] read?
A: The binding signal was 3.15 log2 enrichment (interaction score).

Q: What about the binding signal [5] of the same sequence?
A: The binding signal was 5.38 log2 enrichment (interaction score).

Q: And the binding signal [6]?
A: Its binding signal is 3.92 log2 enrichment (interaction score).

Q: And the binding signal [7]?
A: The binding signal was 3.2 log2 enrichment (interaction score).

Q: What about the binding signal [8] of the same sequence?
A: Its binding signal is 2.57 log2 enrichment (interaction score).

Q: And the binding signal [9]?
A: Its binding signal is 2.8 log2 enrichment (interaction score).

Q: And the binding signal [10]?
A: The binding signal was 4.47 log2 enrichment (interaction score).

Q: For “GGCUAGAACUAGUGGAUCCCCCGGCGCCCGGCGGCUCGAGCCCGGGUAAGCGUAAAUAGUCUGCAUGCCGCCGGGCGCCAUGCCUGCAGGUCGACUCUAGAAAACAUG”, which binding signal [5] is on record?
A: Its binding signal is 5.29 log2 enrichment (interaction score).

Q: And the binding signal [11]?
A: The binding signal was 5.69 log2 enrichment (interaction score).

Q: What about the binding signal [12] of the same sequence?
A: The binding signal was 4.89 log2 enrichment (interaction score).

Q: Which binding signal [13] does the source give for “GGCUAGAACUAGUGGAUCCCCCGGCGCCCGGCGGCUCGAGCCCGGGUAAGUGUAAAUCGUCUGCAUGCCGCCGGGCGCCAUGCCUGCAGGUCGACUCUAGAAAACAUG” here?
A: The binding signal was 2.88 log2 enrichment (interaction score).

Q: For “GGCUAGAACUAGUGGAUCCCCCGGCGCCCGGCGGCUCGAGCCCGGGUAAGUGUAAAUUGUCUGCAUGCCGCCGGGCGCCAUGCCUGCAGGUCGACUCUAGAAAACAUG”, which binding signal [13] is on record?
A: The binding signal was 2.91 log2 enrichment (interaction score).

Q: Which results are given for “GGCUAGAACUAGUGGAUCCCCCGGCGCCCGGCGGCUCGAGCCCGGGUAAGUGUAAUUAGUCUGCAUGCCGCCGGGCGCCAUGCCUGCAGGUCGACUCUAGAAAACAUG”?
A: binding signal [14]: 4.81 log2 enrichment (interaction score); binding signal [8]: 2.82 log2 enrichment (interaction score)

Q: What does the source list for “GGCUAGAACUAGUGGAUCCCCCGGCGCCCGGCGGCUCGAGCCCGGGUAAGUGUAAGUAGUCUGCAUGCCGCCGGGCGCCAUGCCUGCAGGUCGACUCUAGAAAACAUG”?
A: binding signal [14]: 3.09 log2 enrichment (interaction score); binding signal [15]: 3.1 log2 enrichment (interaction score); binding signal [16]: 4.51 log2 enrichment (interaction score)

Q: Which binding signal [7] does the source give for “GGCUAGAACUAGUGGAUCCCCCGGCGCCCGGCGGCUCGAGCCCGGGUAAGUGUACAUAGUCUGCAUGCCGCCGGGCGCCAUGCCUGCAGGUCGACUCUAGAAAACAUG” here?
A: Its binding signal is 2.99 log2 enrichment (interaction score).

Q: Which binding signal [4] does the source give for “GGCUAGAACUAGUGGAUCCCCCGGCGCCCGGCGGCUCGAGCCCGGGUAAGUGUCAAUAGUCUGCAUGCCGCCGGGCGCCAUGCCUGCAGGUCGACUCUAGAAAACAUG” here?
A: Its binding signal is 2.74 log2 enrichment (interaction score).

Q: With “GGCUAGAACUAGUGGAUCCCCCGGCGCCCGGCGGCUCGAGCCCGGGUAAGUGUGAAUAGUCUGCAUGCCGCCGGGCGCCAUGCCUGCAGGUCGACUCUAGAAAACAUG” as the sequence, how does the binding signal [17] read?
A: The binding signal was 2.85 log2 enrichment (interaction score).
